Assay results reported in PubChem BioAssay.
A number with no mark means an inactive call.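 Rule for the calls: active = z-score of at least 1.8 in each of two replicates, scored against plate mean and spread of sample wells; inactive = the rest.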

Experiment: viability rescue of complex I mutant cybrids, primary screen, cell-based, galactose medium, ATP luminescence (AID 1645843);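 note: positive z means more ATP and so rescue of galactose-driven cybrid death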
Conditions: complex I mutant cybrid cells, 72 h, stronger effect = higher value

Row | SMILES | z-score
1 | Cc1ccn2cc(Cn3cnc4ccc(F)cc4c3=O)nc2c1 | 0.645
2 | CCCc1cn(C2CCN(C(=O)C(C)N3CCCC3)CC2)nn1 (stereo unspecified) | -0.35
3 | CCC(CC)(CCC#N)CNC1CCOC(C)(C)C1 (stereo unspecified) | -0.485
4 | CC(CCN1CCC(n2cc(CCO)nn2)CC1)CC(C)(C)C (stereo unspecified) | -0.485
5 | CCn1ncc2[nH]c(-c3cc(F)ccc3-n3cccn3)nc21 | -0.185
6 | CN1CCN(Cc2cnc3ccccc3c2)CC1CCO (stereo unspecified) | 0
7 | COc1cc(OC2(C(=O)O)CCSCC2)ccc1CN1CCCNCC1 | -0.23
8 | COc1cccc(-n2cc(-c3ccnc(N(C)CCn4ccnc4)n3)cn2)c1 | 1.84
9 | O=C(C1CCCCCC1)N1CCc2[nH]nc(C3CCC3)c2C1 | 0.435
10 | C=C1C(C)(C)[C@H]2CC[C@]1(C(=O)N1CCC(n3cc(CCCC)nn3)CC1)C2 | 2.16
11 | Cc1ccc2c(C(=O)N3CCC(C)(C)C3)cc(-c3cnn(C(C)C)c3)nc2c1 | -0.01
12 | COc1cccc2ccc(N3CCN(Cc4ccccn4)CC3)nc12 | -0.51
13 | CCN(Cc1ccncc1)C(=O)c1cc(-c2cnc(C)nc2)nc2c(C)cccc12 | -0.835
14 | CCc1ncc(C(=O)N2CCCC(Cn3cc(-c4ccccc4)nn3)C2)cn1 (stereo unspecified) | 0.19
15 | Cc1nc(NC(=O)N2CCCC(c3nc4ccccc4[nH]3)C2)nn1C (stereo unspecified) | 0.195
16 | O=C(O)C1(Oc2cccc(-c3cccc4ncccc34)c2)CCCC1 | -0.5
